About 83,000 compounds went through this panel and 20% of them were active in at least one assay; those are over-represented in the sample as a whole.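 The test compound was applied at a single concentration to cells in 96-well plates for 48 hours, and percent growth was recorded.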 Unmarked numbers belong to inactive results. Calls of active or inactive are those of the source. Rule for the calls: active = growth percent below 10; inactive = the rest.

Test systems include HCT-15 colon; HT29 colon; SNB-75 CNS; SNB-19 CNS; U251 CNS; PC-3 prostate; SK-MEL-5 melanoma; UACC-62 melanoma; LOX IMVI melanoma; SK-MEL-28 melanoma; SK-MEL-2 melanoma; EKVX NSCLC; SN12C renal; UO-31 renal; TK-10 renal; ACHN renal; CAKI-1 renal; A498 renal; CCRF-CEM leukemia; MOLT-4 leukemia.
Holding throughout (experiment): NCI-60 one-dose screen, 48 h (100 = growth as untreated, 0 = no growth, -100 = all killed)
Common to all, as to conditions: 10 µM unless noted

Consider `CC1(C)NCCC[C@]2(C)[C@H]3C/C(=N\O)C4[C@@H]5C[C@@](C)(CO)CC[C@]5(C)CC[C@@]4(C)[C@]3(C)CC[C@@H]12` (stereo not given in full), for which the growth is 93.1% in the experiment on HCT-15 colon; 88.9% in the experiment on HT29 colon; 75.1% in the experiment with SNB-75 CNS; 96.6% in the experiment with SNB-19 CNS; 87.3% in the experiment on U251 CNS; 88.9% with PC-3 prostate. For the same molecule, the growth is 98.7% in the experiment on SK-MEL-5 melanoma; 95.2% in the experiment on UACC-62 melanoma; 101% in the experiment on LOX IMVI melanoma; 103% with SK-MEL-28 melanoma; 101% in the experiment with SK-MEL-2 melanoma; 108% in the experiment with EKVX NSCLC. Further, the growth in the experiment with SN12C renal is 94.1%; with UO-31 renal, 90.2%; with TK-10 renal, 107%; in the experiment with ACHN renal, 101%; with CAKI-1 renal it was 85.8%; with A498 renal, 96.1%. Also, the growth is 91.9% with CCRF-CEM leukemia and 80.5% with MOLT-4 leukemia.
Turning to `C[C@@H](Nc1c(C#N)cnc2ccc(-c3cnc(Cl)c(NS(C)(=O)=O)c3)cc12)c1ccccc1`, the growth was 10.2% in the experiment on HCT-15 colon; 11.6% in the experiment with HT29 colon; -30% (active) in the experiment on SNB-75 CNS; 15.7% with SNB-19 CNS; 15.2% in the experiment with U251 CNS; 5.67% (active) in the experiment on PC-3 prostate. The growth with SK-MEL-5 melanoma is -82.8% (active); in the experiment on UACC-62 melanoma it was -12% (active); in the experiment on LOX IMVI melanoma it was -24.6% (active); with SK-MEL-28 melanoma, 5.72% (active); with SK-MEL-2 melanoma it was -29.4% (active); with EKVX NSCLC, -9.44% (active). For the same molecule, the growth in the experiment with SN12C renal was 9.48% (active); with UO-31 renal it was 4.15% (active); with TK-10 renal it was -17.9% (active); with ACHN renal, 8.09% (active); in the experiment with CAKI-1 renal it was -18.4% (active); with A498 renal, -49.8% (active). Further, the growth is 2.97% (active) in the experiment on CCRF-CEM leukemia and -35.6% (active) in the experiment on MOLT-4 leukemia.
On to `Cc1ccc(S(=O)(=O)NCCNc2nc(Nc3ccc(N4CCN(C)CC4)cc3)nc3ccsc23)cc1`, for which the growth was 29.2% in the experiment on HCT-15 colon; 63.4% in the experiment with HT29 colon; 67.8% in the experiment on SNB-75 CNS; 104% in the experiment on SNB-19 CNS; 90.8% in the experiment on U251 CNS; 87.9% in the experiment on PC-3 prostate. Moreover, the growth with SK-MEL-5 melanoma is 95.9%; in the experiment with UACC-62 melanoma it was 103%; with LOX IMVI melanoma it was 97.8%; with SK-MEL-28 melanoma, 103%; in the experiment with SK-MEL-2 melanoma, 115%; in the experiment with EKVX NSCLC it was 94.9%. The growth was 97.4% in the experiment with SN12C renal; 92.4% in the experiment on UO-31 renal; 121% in the experiment with TK-10 renal; 106% in the experiment on ACHN renal; 74.6% in the experiment on CAKI-1 renal; 110% with A498 renal. Besides, the growth in the experiment on CCRF-CEM leukemia is 74.3%; with MOLT-4 leukemia, 79.1%.
Regarding `CCCCCCCn1cc2c(NCCc3ccccc3)ncnc2n1`, the growth with HCT-15 colon was 95.6%; with HT29 colon it was 118%; in the experiment with SNB-75 CNS, 90.6%; with SNB-19 CNS, 90.4%; in the experiment on U251 CNS, 96.1%; in the experiment with PC-3 prostate, 92.8%. The growth in the experiment on SK-MEL-5 melanoma is 99.6%; with UACC-62 melanoma, 74.2%; in the experiment with LOX IMVI melanoma, 117%; in the experiment with SK-MEL-28 melanoma it was 101%; in the experiment on SK-MEL-2 melanoma it was 127%; with EKVX NSCLC, 84.8%. For the same molecule, the growth in the experiment on SN12C renal was 93.4%; in the experiment with UO-31 renal it was 71.2%; in the experiment on TK-10 renal, 119%; in the experiment on ACHN renal it was 95.1%; in the experiment on CAKI-1 renal, 78.7%; in the experiment with A498 renal, 95.3%. Further, the growth in the experiment on CCRF-CEM leukemia is 96.2%; with MOLT-4 leukemia it was 95.4%.
For the molecule `Cc1nc(-c2ccccc2O)ccc1C(=O)N=Nc1c(O)[nH]c2ccc(Br)cc12`, the growth is 69.9% with HCT-15 colon; 112% in the experiment with HT29 colon; 93.7% with SNB-75 CNS; 101% with SNB-19 CNS; 103% in the experiment with U251 CNS; 88.2% with PC-3 prostate. In addition, the growth in the experiment on SK-MEL-5 melanoma is 96.9%; in the experiment on UACC-62 melanoma, 91.6%; in the experiment on LOX IMVI melanoma, 107%; with SK-MEL-28 melanoma, 101%; with SK-MEL-2 melanoma, 104%; with EKVX NSCLC it was 79.6%. The growth was 95.1% in the experiment with SN12C renal; 73% in the experiment on UO-31 renal; 167% in the experiment with TK-10 renal; 91.5% in the experiment with ACHN renal; 84.6% in the experiment with CAKI-1 renal; 101% with A498 renal. Besides, the growth is 86.1% with CCRF-CEM leukemia and 102% in the experiment on MOLT-4 leukemia.
Take `N/C(=N\C(N)=N\c1nc2ccccc2s1)c1cccc(F)c1`: the growth was 94.6% [5 µM] in the experiment on HCT-15 colon; 111% [5 µM] in the experiment with HT29 colon; 89.2% [5 µM] with SNB-75 CNS; 96% [5 µM] with SNB-19 CNS; 94.1% [5 µM] with U251 CNS; 75.5% [5 µM] in the experiment on PC-3 prostate. In addition, the growth with SK-MEL-5 melanoma is 98.2% [5 µM]; in the experiment with UACC-62 melanoma, 89.1% [5 µM]; in the experiment on LOX IMVI melanoma, 83.2% [5 µM]; with SK-MEL-28 melanoma, 108% [5 µM]; in the experiment with SK-MEL-2 melanoma, 98% [5 µM]; in the experiment with EKVX NSCLC it was 81.4% [5 µM]. Moreover, the growth with SN12C renal is 76.9% [5 µM]; in the experiment on UO-31 renal, 82.8% [5 µM]; in the experiment with TK-10 renal it was 187% [5 µM]; in the experiment with ACHN renal, 85.9% [5 µM]; with CAKI-1 renal it was 84% [5 µM]; with A498 renal, 97.1% [5 µM]. In addition, the figures for the growth in the experiment on CCRF-CEM leukemia and with MOLT-4 leukemia were 93.9% [5 µM] and 84.9% [5 µM], respectively.

For the origin of these results see PubChem BioAssay (NCI).
